ALDH1A1 inh: qHTS Assay for Inhibitors of Aldehyde Dehydrogenase 1 (ALDH1A1) | Purified ALDH1A1, NADH fluorescence, propionaldehyde substrate | Potency, µM (series often up to 75.3 µM), actives largely listed as inhibitors | 220,000 compounds, 7.3% hits | AID 1030, 2008
HPGD inh: qHTS Assay for Inhibitors of HPGD (15-Hydroxyprostaglandin Dehydrogenase); Potency, µM, most hits filed as inhibitors; 150,000 compounds, 4.3% hits; purified HPGD, NADH fluorescence kinetic, PGE2 substrate; 15-hydroxyprostaglandin dehydrogenase [NAD(+)] (Homo sapiens), P15428; AID 894, 2007
Target sequence (P15428 whole entry, looked up): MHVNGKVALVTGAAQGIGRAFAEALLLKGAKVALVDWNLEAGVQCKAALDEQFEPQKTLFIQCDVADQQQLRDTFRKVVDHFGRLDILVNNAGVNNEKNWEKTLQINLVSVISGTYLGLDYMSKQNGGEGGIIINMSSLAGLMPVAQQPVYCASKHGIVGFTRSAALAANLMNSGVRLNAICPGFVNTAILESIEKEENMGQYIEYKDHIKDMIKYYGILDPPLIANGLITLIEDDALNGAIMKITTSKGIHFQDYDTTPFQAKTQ
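20 nM HPGD preincubated 15 min at room temperature with compound in 50 mM Tris-HCl pH 8, 0.01% Tween 20. Started with 1 mM NAD+ and 30 uM prostaglandin E2; NADH fluorescence (360/450 nm) read 5 times over 30-s intervals, last minus first.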
PNC inhibitor: High Content Assay for Compounds that inhibit the Assembly of the Perinucleolar Compartment; PC3M PTB-GFP, PNC prevalence imaging, 16 h; stronger effect = lower value; activity change (PNC), negative = inhibition, % at 10 µM; 140,000 compounds, 3.1% hits; AID 2417, 2010;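 active = readout at or below -70, meaning at least 70% loss of cells showing the perinucleolar compartment, a nuclear body marking cancer cells; inconclusive = readout between -30 and a set limit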
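Read-out is percentage of cells bearing a perinucleolar compartment, from automated 20x imaging of fixed, Hoechst-stained PC3M PTB-GFP cells. Cells were seeded 4 h, then exposed 16 h to compound (23 nl of library stock) in duplicate plates.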
Numbers stand for hits; – = inactive; ? = inconclusive; · = no result shown. Hits are enriched below; roughly 11% of the tested compounds scored in any of these assays. Unless noted, calls follow the shape of the dose curve; as a rule, active = well fitted inhibition curve with a large enough effect (not every such curve was filed as active); inconclusive = small, poorly fitted or top-dose-only effect, or another doubt; inactive = no such curve, though single readings can be large or run the other way.

SMILES	ALDH1A1 inh	HPGD inh	PNC inhibitor
O=C(CN(Cc1cccs1)C(=O)CNS(=O)(=O)c1ccccc1)NCc1ccco1	20µM	–	?
C=CCn1c(SCCN2CCOCC2)nc2c1c(=O)[nH]c(=O)n2C	–	–	?
COc1cc(OC)cc(-c2n[nH]c(=S)n2-c2ccc3c(c2)OCO3)c1	–	25µM	-104
COc1ccc(Cl)cc1NS(=O)(=O)c1ccc(OC)c(OC)c1	13µM	–	–
CC1(C)CC2(CCO1)CNC(=O)O2 (stereo unspecified)	–	–	–
CCc1ccc(/C=C2/SC(=S)N(CC(=O)Nc3nc4ccccc4s3)C2=O)cc1	?	–	–
NC(=O)c1oc2ccc(Cl)cc2c1NC(=O)CN1CCOCC1	–	–	–
COc1cccc(/C=N/n2c(-c3cc(C)[nH]n3)n[nH]c2=S)c1O	–	·	·
CCOC(=O)c1cnc(SCC(=O)c2ccccc2)nc1N	–	–	–
CC(c1ccccc1)N1CCn2c(nc3cc(NS(C)(=O)=O)ccc32)C1 (stereo unspecified)	–	·	·
Cc1c(F)cccc1NC(=O)CSCC(=O)Nc1ccccc1	–	–	–
COC(=O)c1cccc(Oc2cccc(C(F)(F)F)c2)n1	–	·	·
O=c1c(-c2ccc(F)cc2)nc2cncnc2n1C1CC1	–	–	·
Cn1c(CCNC(=O)OC(C)(C)C)n[nH]c1=S	–	–	–
COc1ccccc1NS(=O)(=O)c1cc(NC(=O)/C=C/c2cccs2)ccc1N1CCOCC1	?	?	–
CC/C(=N\NC(N)=O)c1ccc(OC(F)F)cc1	–	·	·
CCNS(=O)(=O)c1ccc(C)cc1	–	–	·
CCSCc1nnc(SCC(=O)Nc2cccc(C(C)=O)c2)n1C	–	·	·
O=C(Nc1ccc2c(c1)OCO2)c1cccc(Cl)c1	–	?	–
COc1ccc2cc(C#N)c(SCC(=O)N3CCCC3)nc2c1	?	–	–
S=C(NCc1ccccn1)Nc1ccccc1	–	–	–
S=C(Nc1ccc(Cl)cc1Cl)Nn1cnnc1	–	7.9µM	?
N#C/C(=C(/O)CO/N=C/c1ccccc1Cl)c1nc2ccccc2[nH]1	–	·	·
COCCn1c(=O)sc2ccccc2c1=O	–	·	·
CCCN(CCC)S(=O)(=O)c1ccc(C(=O)N2CCCc3ccccc32)cc1	–	–	–
SMILES	ALDH1A1 inh	HPGD inh	PNC inhibitor
CCOc1ccc(S(=O)(=O)Nc2ccc(S(=O)(=O)N3CCCC3)cc2)cc1	3.2µM	–	–
CC(C)c1ccc(S(=O)(=O)/N=C2/C=C(Sc3ncn[nH]3)C(=O)c3ccccc32)cc1	1.8µM	1.4µM	?
CCOc1ccc(N=CC2=C(O)CC(C)(C)CC2=O)cc1	14µM	–	–
O=C(c1ccco1)N1CCN(CC(=O)N2c3ccccc3CCc3ccccc32)CC1	?	–	–
Cc1cc(C(=O)N/N=C/c2cccnc2)c(C)o1	–	–	–
O=C(CSc1c(Cl)cccc1Cl)NC1CCCc2ccccc21 (stereo unspecified)	–	–	–
O=C(Nc1ccc2c(c1)CCC2)C1CCCO1 (stereo unspecified)	–	18µM	–
CCn1ncc(Cl)c1C(=O)Nc1ccncc1	–	–	-114
CCCc1ccc(OCc2nc(-c3ccc(NC(=O)c4ccco4)cc3)no2)cc1	–	?	–
NS(=O)(=O)c1ccc(CCNC(=O)COC(=O)/C=C/c2ccc(Cl)cc2)cc1	–	·	·
CC1(C)CC(=O)C(/C=N/n2c(C(F)(F)F)nc3ccccc3c2=O)=C(O)C1	25.1µM	–	?
Cn1cccc1/C=N/N1CCN(c2ccccc2)CC1	14µM	·	·
N#Cc1c(-c2c(Cl)cccc2Cl)noc1/C=C/Nc1ccc(C(=O)O)cc1	3.55µM	·	·
Cc1cc2nc(C3CCN(Cc4nnnn4Cc4ccccc4)CC3)[nH]c2cc1C	?	–	–
CCCCSc1nnc([C@H](CC(C)C)NC(=O)OC(C)(C)C)o1	–	–	–
O=C(Nc1ccccc1)c1ccc2c(c1)OCCO2	–	–	–
c1coc(-c2nc3nc4ccccc4nc3n2-c2ccc3c(c2)OCCO3)c1	?	?	–
CC1CCCN(S(=O)(=O)c2ccc(S(=O)(=O)NC(C)c3cccs3)cc2)C1 (stereo unspecified)	38µM	–	?
O=C(CSc1nc2c(sc3ccccc32)c(=O)n1-c1ccccc1)NCc1ccco1	11µM	–	?
COC(=O)\C(C(C)=O)=C(/C=C/C=C/C=C/N(C)C)N(C)C	–	–	–
COC(=O)c1sccc1NC(=O)CSc1ccccc1NS(=O)(=O)c1ccc(F)cc1	?	–	–
CCC(C)(C)n1nnnc1CN1CCc2ccccc21	–	–	–
O=S(=O)(NC(=S)NC1CCCCC1)c1ccccc1	22µM	·	·

Source: PubChem
